Among the data in PubChem BioAssay (NCI) are growth inhibition values, retold here.

Compounds without any hit were thinned out: in the full panel of roughly 79,000, 15% have a hit. Values without a mark were called inactive. Activity calls are given as the source filed them. Cut-off read from the data, not from the text of the source: active = growth inhibition above about 70%; inactive = the rest.

One assay can be described thus: NCI Yeast Anticancer Drug Screen. Data for the CLN2oe strain (AID 163).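 Note: 0% = growth of vehicle-only control cultures.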 The conditions noted are these: S. cerevisiae CLN2oe strain, at 3.7 µM, stronger effect = higher value. In short, it runs like this: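 Yeast cells carrying a defined cell-cycle control alteration were exposed to test compounds. Growth inhibition was scored against vehicle-treated control cultures.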
For the molecule `CNC(=O)OCc1c(COC(=O)NC)c(C)n(-c2ccc(Cl)c(Cl)c2)c1C`, the growth inhibition was -4%.

On to `COc1ccc2nc(N/N=C/c3sccc3C)cc(C)c2c1`, for which the growth inhibition was -6%.

As to `O=C(O)/C=C\C(=O)NNc1ccc(Br)cc1`, the growth inhibition is 96% (active).

For `S=c1[nH]nc(Cc2ccccc2)c(=S)[nH]1`, the growth inhibition was 25%.

In the case of `COc1ccc2nc3cccc([N+](=O)[O-])c3c(NCCCO)c2c1`, the growth inhibition was 43%.

Regarding `CCN(CC)CCSc1c2ccccc2nc2cc(NCC(=O)Nc3ccccc3-c3ccccc3NC(=O)CNc3ccc4c(SCCN(CC)CC)c5ccccc5nc4c3)ccc12`, the growth inhibition was 7%.

For `Cc1ccc(N(C=O)c2c([N+](=O)[O-])cc([N+](=O)[O-])c3c2=[N+]([O-])CN=3)cc1`, the growth inhibition was 8%.

Turning to `COc1ccc(C(=O)OCCc2ccccc2)cc1`, the growth inhibition is -9%.

As to `COc1ccc(C(=O)NCCN(C)C)c2nc3ccccc3cc12`, the growth inhibition was 26%.

Turning to `NCC(O)CSCc1ccc(Cl)cc1` (centres undefined), the growth inhibition was 0%.

Regarding `CN(C)/N=N/c1nc[nH]c1C(N)=O`, the growth inhibition is 2%.

Regarding `O=c1[nH]c(=O)n(CCCO)cc1F`, the growth inhibition was 8%.

For `COc1ccc(/C(=N/O)c2ccccc2C2=Nc3ccccc3C(NCc3ccccc3)O2)cc1C` (centres undefined), the growth inhibition is 2%.

For the molecule `CCCC(=O)OC(OC(=O)CCC)c1ccc([N+](=O)[O-])o1`, the growth inhibition is -8%.

On to `O=C(/C(=C/c1ccccc1)CBr)c1ccccc1`, for which the growth inhibition is 6%.

`Cc1cccc(N2CCN(C(=O)/C(=C/c3ccccc3)NC(=O)c3ccccc3)CC2)c1`: the growth inhibition was -6%.

As to `c1cc(Nc2ccc3c(c2)OCO3)c2cc(C3CCCCC3)ccc2n1`, the growth inhibition is 3%.

Regarding `Cc1ccc2nc(N/N=C/c3ccc(C)s3)cc(C)c2c1`, the growth inhibition is -5%.

For `COc1cc(NCCCCCNC(C)C)c2ncccc2c1Cl`, the growth inhibition is -6%.

`COc1ccc2cc(CN3CCC(C4CCN(Cc5ccc6cc(OC)ccc6c5)CC4)CC3)ccc2c1`: the growth inhibition is 29%.

In the case of `CC(=O)O/N=C/c1c2ccccc2cc2ccccc12`, the growth inhibition was -20%.

As for `CC[C@@]1(OC(=O)CN(C)C)C(=O)OCc2c1cc1n(c2=O)Cc2cc3ccccc3nc2-1`, the growth inhibition is 2%.

For `CC1(C)CC(=O)C(C(CC(c2ccccc2)c2cc3c(cc2O)OCO3)C2=C(O)CC(C)(C)CC2=O)=C(O)C1` (centres undefined), the growth inhibition is -3%.

In the case of `CCCCCCC(CCl)c1sc(-c2csc(CCNC(=O)OC(C)(C)C)n2)nc1C(=O)OC` (centres undefined), the growth inhibition is -2%.

For the molecule `CCOC(=O)C1=C(C)NC(C)=C(C(=O)OCC)C1c1cccc([N+](=O)[O-])c1`, the growth inhibition is -34%.

`Cc1ccc2c(/C=C/c3ccc(N(C)C)cc3)ccnc2c1C`: the growth inhibition was 34%.

In the case of `O=C1C(Br)=CC(Br)(Br)C=C1Br`, the growth inhibition is 18%.

The same assay, now with this note: S. cerevisiae CLN2oe strain, at 11.0 µM, stronger effect = higher value.
As to `CNC(=O)OCc1c(COC(=O)NC)c(C)n(-c2ccc(Cl)c(Cl)c2)c1C`, the growth inhibition was -1%.

For `COc1ccc2nc(N/N=C/c3sccc3C)cc(C)c2c1`, the growth inhibition was -1%.

In the case of `O=C(O)/C=C\C(=O)NNc1ccc(Br)cc1`, the growth inhibition is 99% (active).

Consider `S=c1[nH]nc(Cc2ccccc2)c(=S)[nH]1`, for which the growth inhibition was 35%.

As to `COc1ccc2nc3cccc([N+](=O)[O-])c3c(NCCCO)c2c1`, the growth inhibition is 88% (active).

In the case of `CCN(CC)CCSc1c2ccccc2nc2cc(NCC(=O)Nc3ccccc3-c3ccccc3NC(=O)CNc3ccc4c(SCCN(CC)CC)c5ccccc5nc4c3)ccc12`, the growth inhibition is 11%.

For the molecule `Cc1ccc(N(C=O)c2c([N+](=O)[O-])cc([N+](=O)[O-])c3c2=[N+]([O-])CN=3)cc1`, the growth inhibition was 34%.

With `COc1ccc(C(=O)OCCc2ccccc2)cc1`, the growth inhibition is -10%.

In the case of `COc1ccc(C(=O)NCCN(C)C)c2nc3ccccc3cc12`, the growth inhibition is 29%.

As to `NCC(O)CSCc1ccc(Cl)cc1` (centres undefined), the growth inhibition was -2%.

`CN(C)/N=N/c1nc[nH]c1C(N)=O`: the growth inhibition is 0%.

On to `O=c1[nH]c(=O)n(CCCO)cc1F`, for which the growth inhibition is 9%.

Consider `COc1ccc(/C(=N/O)c2ccccc2C2=Nc3ccccc3C(NCc3ccccc3)O2)cc1C` (centres undefined), for which the growth inhibition is 1%.

Turning to `CCCC(=O)OC(OC(=O)CCC)c1ccc([N+](=O)[O-])o1`, the growth inhibition was -10%.

Take `O=C(/C(=C/c1ccccc1)CBr)c1ccccc1`: the growth inhibition is 47%.

As for `Cc1cccc(N2CCN(C(=O)/C(=C/c3ccccc3)NC(=O)c3ccccc3)CC2)c1`, the growth inhibition was 3%.

Take `c1cc(Nc2ccc3c(c2)OCO3)c2cc(C3CCCCC3)ccc2n1`: the growth inhibition is -1%.

As for `Cc1ccc2nc(N/N=C/c3ccc(C)s3)cc(C)c2c1`, the growth inhibition is 7%.

Take `COc1cc(NCCCCCNC(C)C)c2ncccc2c1Cl`: the growth inhibition is 6%.

On to `COc1ccc2cc(CN3CCC(C4CCN(Cc5ccc6cc(OC)ccc6c5)CC4)CC3)ccc2c1`, for which the growth inhibition was 19%.

As for `CC(=O)O/N=C/c1c2ccccc2cc2ccccc12`, the growth inhibition was -13%.

For the molecule `CC[C@@]1(OC(=O)CN(C)C)C(=O)OCc2c1cc1n(c2=O)Cc2cc3ccccc3nc2-1`, the growth inhibition is 31%.

Take `CC1(C)CC(=O)C(C(CC(c2ccccc2)c2cc3c(cc2O)OCO3)C2=C(O)CC(C)(C)CC2=O)=C(O)C1` (centres undefined): the growth inhibition was 1%.

For `CCCCCCC(CCl)c1sc(-c2csc(CCNC(=O)OC(C)(C)C)n2)nc1C(=O)OC` (centres undefined), the growth inhibition is -9%.

For the molecule `CCOC(=O)C1=C(C)NC(C)=C(C(=O)OCC)C1c1cccc([N+](=O)[O-])c1`, the growth inhibition was -23%.

`Cc1ccc2c(/C=C/c3ccc(N(C)C)cc3)ccnc2c1C`: the growth inhibition is 26%.

For the molecule `O=C1C(Br)=CC(Br)(Br)C=C1Br`, the growth inhibition is 34%.
